From PubChem BioAssay AID1362 (SRMLSC, 2008)
Hit rate of the full screen: of about 190,000 compounds, about 4,000 (2.1%) were called active. The sample holds actives, similar compounds and a random draw of the others, so the mix is not that of the screen. No stated cut-off is given here; in the data, active means inhibition above about 58%; inactive means the rest, inconclusive results apart; tested in S. cerevisiae.

Experiment: growth inhibition of WT strain, primary screen, mitochondrial fusion inhibitor project, WT and mutant strains, chemical genetic (AID 1362)
Conditions: mitochondrial fusion phenotypic screen, at 10 µM
[1] = WT strain, growth inhibition, stronger effect = higher value

SMILES	inhibition [1]	inhibition (mutant strain inhibition) [%]
COc1cc(C(=O)NCc2ccc(-n3cccc3)cc2)cc(OC)c1OC	4.37% (inactive)	-13.6
NS(=O)(=O)c1ccc(CCNC(=O)c2ccc([N+](=O)[O-])cc2[N+](=O)[O-])cc1	-6.04% (inactive)	-5.86
O=[N+]([O-])c1ccc2c(c1)C(N1CCOCC1)/C(=C/C1(O)CCCCC1)O2 (stereo not given)	-4.01% (inactive)	0.41
COc1cc(C)c(Cl)cc1S(=O)(=O)n1ccnc1	3.86% (inactive)	-5.05
COc1ccc(-c2cc(C3CCN(c4ncccc4[N+](=O)[O-])CC3)[nH]n2)cc1	72.2% (active)	40.6
COC(=O)C1=C(C)N(C)C(=S)NC1c1cc(OC)ccc1OC (stereo not given)	4.73% (inactive)	3.84
COc1ccc(C(=O)CSc2nnc(-c3ccco3)o2)cc1	-6.52% (inactive)	-35.3
O=c1c2ccccc2nc2n1C1(CCCCC1)Cc1ccccc1-2	61.2% (active)	9.31
Cc1ccc(OCC(=O)Nc2ccc(S(=O)(=O)Nc3ccccn3)cc2)cc1	-2.17% (inactive)	-9.5
CC(C)(c1ccccc1)c1ccc(OCCN)cc1	79.8% (active)	43.4
Cc1cc(C)n(-c2nc(SCC(=O)N3CCCC3)c3c4c(sc3n2)CCCC4)n1	62% (active)	38.4
N#Cc1cccc(Nc2c3c(nc4ccccc24)CCCC3)c1	-0.59% (inactive)	6.35
O=c1[nH]n(-c2cccc(Cl)c2)c2ncccc12	3.71% (inactive)	33.7
Cc1cc(C)c(C2C3=C(Nc4c2c(C)nn4-c2ccccn2)c2ccccc2C3=O)c(C)c1 (stereo not given)	78.7% (active)	55
O=C(NCc1ccccc1)C1CCCN(c2nc3ccsc3c(=O)s2)C1 (stereo not given)	-14.1% (inactive)	0.23
COCc1nnc(NC(=O)CS(=O)(=O)Cc2ccccc2)s1	-3.35% (inactive)	-9.06
CC(C)CN1CCNC(=O)C1CC(=O)N(C)CC1CCOCC1 (stereo not given)	-4.62% (inactive)	-8.09
COc1ccc(Br)cc1CN(C)CC(=O)Nc1cc([N+](=O)[O-])ccc1OC	-3.27% (inactive)	14
COc1ccc(-n2c(C)cc(C(=O)CSc3nnc(-c4cccs4)o3)c2C)cc1	4.34% (inactive)	23
CCc1ccccc1NC(=S)N(CCN1CCCCCC1)Cc1ccco1	-9.37% (inactive)	22.4
O=[N+]([O-])c1ccccc1NCc1ccc(Cl)cc1	21.2% (inactive)	13.9
CC(NC(=S)Nc1ccccc1)C1COc2ccccc2O1 (stereo not given)	5.96% (inactive)	2.67
O=C(C(=O)N1CCc2ccccc2C1)c1c[nH]c2ccccc12	12.7% (inactive)	-9.54
CCCN(CC1COc2ccccc2O1)C(=S)Nc1ccc(C)cc1 (stereo not given)	65.7% (active)	33.2
C/C(N)=C(/C#N)C(=O)COC(=O)CNS(=O)(=O)c1ccc(C)cc1	-9.23% (inactive)	5.26
Cc1nnc(SCC(=O)N2CCc3ccccc3C2)s1	3.58% (inactive)	-9.75
Cc1ccc(C(=O)N2CCN(S(=O)(=O)N3CCOCC3)CC2)cc1	8.87% (inactive)	9.09
O=C(NCCc1c[nH]c2ccccc12)c1cc2ccccc2oc1=O	15.8% (inactive)	-4.03

SMILES	inhibition [1]	inhibition (mutant strain inhibition) [%]
O=C(Cn1c(N2CCN(C/C=C/c3ccccc3)CC2)nc2ccccc21)c1ccccc1	45.1% (inactive)	41.5
CC(C)c1ccc2c(c1)c(SC(C)(C)C)c(CC(C)(C)C(=O)O)n2Cc1ccc(Cl)cc1	70.4% (active)	23.5
Brc1ccc(CSc2ccc(-c3ccco3)nn2)cc1	12.2% (inactive)	-1.7
COCC(C)NC(=O)CSc1nc2nn(-c3ccccc3)c(=O)c-2c2n1CCCCC2 (stereo not given)	0.91% (inactive)	-15.1
Cc1cnc(C(=O)OCC(=O)NCCCc2ccccc2)cn1	14.9% (inactive)	3.19
Cc1cc(C(=O)CCl)c(C)n1CC1COc2ccccc2O1 (stereo not given)	7.72% (inactive)	25.4
CC(C)CC(COCc1ccc(Cl)cc1)N1CCN(C(=O)c2ccc(C(F)(F)F)cc2)CCC1=O (stereo not given)	35.7% (inactive)	0.99
CCCn1c(=S)[nH]c2ccc(C(F)(F)F)cc21	2.77% (inactive)	12.1
CC(C)c1ccc(Nc2nnc(SCC(=O)c3nnc(-c4ccccc4)o3)s2)cc1	70.5% (active)	55.7
CCCSc1nc(NCc2ccco2)c2c3c(sc2n1)COC(C)(CC)C3 (stereo not given)	58.6% (active)	41.2
COc1cc(NC(=S)NCCSc2ccc(C)cc2)cc(OC)c1	71.4% (active)	51.4
Cc1cc(C)n(-c2nnc(N3CCN(c4ccccc4)CC3)nn2)n1	12.1% (inactive)	10.8
COc1ccc(N(C(=O)c2cccnc2)S(=O)(=O)c2ccc3c(c2)n(C)c(=O)n3C)cc1	-46.4% (inactive)	-32.1
COc1cccc(CNc2nc3nc4c(c(=O)n3[nH]2)CCC4)c1	-0.87% (inactive)	-10.6
NC(=O)c1ccc(NC(=O)COC(=O)C(Cc2ccccc2)NC(=O)c2ccccc2)cc1 (stereo not given)	-21.4% (inactive)	-11.6
NC1=NC2(CCCCC2)N(c2ccc(F)cc2F)C(N)=N1	-0.71% (inactive)	-2.91
Cc1cccc(N=C2NN=C(c3c[nH]c4ccccc34)CS2)c1	13.8% (inactive)	-10.5
Cc1ccc2nsnc2c1S(=O)(=O)N1CCCC1C(=O)O (stereo not given)	2.57% (inactive)	-0.55
CC(=O)c1ccc(Oc2cc(C)nc(-n3nc(C)cc3C)n2)cc1	-3.85% (inactive)	8.66
Cc1cccc(NC(=S)Nc2ccc3cn[nH]c3c2)c1	3.94% (inactive)	-1.45
Cc1nnc(SCC(=O)NCc2ccccc2)s1	9.71% (inactive)	1.45
CCCc1noc2c1/C(=N\O)CCC2	-2.57% (inactive)	-4.14
COc1ccc(C)cc1NC(=O)c1ccc(-c2ccc(C(C)=O)cc2)o1	15.7% (inactive)	5.74
Cc1ccc(NC(=S)N(CCCN2CCCC2)Cc2cccn2Cc2ccc(Cl)cc2)cc1	83.8% (active)	31.5
CCN1CN(Cc2ccccc2)CNC1=S	1.7% (inactive)	0.04
CCOC(=O)c1cc(-c2ccc(F)cc2)n(CC(=O)NCc2ccccn2)c1C	-1.19% (inactive)	1.72
O=C(O)C1CC=CCC1C(=O)Nc1ccccc1C(=O)N1CCN(c2ccccc2)CC1 (stereo not given)	-12.3% (inactive)	-3.47
